HEK293 tox – cytotoxic compounds in HEK 293 cells. HEK 293 viability, ATP luminescence (CellTiter-Glo), 48-72 h. Potency, µM (top dose mostly 115 µM), most hits filed as inhibitors. 94,000 compounds, 6.6% hits; note: nearly all actives have a fitted effect of over 60% in size
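HEK 293 seeded at 250 cells/well receive compound via pintool. After 48 or 72 hr at 37 degree Celsius, 5% CO2 and 95% humidity, CellTiter-Glo is dispensed and luminescence read following 10 min at room temperature.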
hNpr1 antagonist – blocks ANP-stimulated signaling of human Npr1 receptor | P16066 | HEK293 hNpr1 GloSensor cGMP, ANP-stimulated luminescence | Potency, µM (doses to about 46.3 µM), usual class: inhibitors | 76,000 compounds, 1.6% hits | AID 1347048; calls by dose curve; note: nearly all actives have a fitted effect of over 60% in size
Target sequence (P16066 whole entry, looked up): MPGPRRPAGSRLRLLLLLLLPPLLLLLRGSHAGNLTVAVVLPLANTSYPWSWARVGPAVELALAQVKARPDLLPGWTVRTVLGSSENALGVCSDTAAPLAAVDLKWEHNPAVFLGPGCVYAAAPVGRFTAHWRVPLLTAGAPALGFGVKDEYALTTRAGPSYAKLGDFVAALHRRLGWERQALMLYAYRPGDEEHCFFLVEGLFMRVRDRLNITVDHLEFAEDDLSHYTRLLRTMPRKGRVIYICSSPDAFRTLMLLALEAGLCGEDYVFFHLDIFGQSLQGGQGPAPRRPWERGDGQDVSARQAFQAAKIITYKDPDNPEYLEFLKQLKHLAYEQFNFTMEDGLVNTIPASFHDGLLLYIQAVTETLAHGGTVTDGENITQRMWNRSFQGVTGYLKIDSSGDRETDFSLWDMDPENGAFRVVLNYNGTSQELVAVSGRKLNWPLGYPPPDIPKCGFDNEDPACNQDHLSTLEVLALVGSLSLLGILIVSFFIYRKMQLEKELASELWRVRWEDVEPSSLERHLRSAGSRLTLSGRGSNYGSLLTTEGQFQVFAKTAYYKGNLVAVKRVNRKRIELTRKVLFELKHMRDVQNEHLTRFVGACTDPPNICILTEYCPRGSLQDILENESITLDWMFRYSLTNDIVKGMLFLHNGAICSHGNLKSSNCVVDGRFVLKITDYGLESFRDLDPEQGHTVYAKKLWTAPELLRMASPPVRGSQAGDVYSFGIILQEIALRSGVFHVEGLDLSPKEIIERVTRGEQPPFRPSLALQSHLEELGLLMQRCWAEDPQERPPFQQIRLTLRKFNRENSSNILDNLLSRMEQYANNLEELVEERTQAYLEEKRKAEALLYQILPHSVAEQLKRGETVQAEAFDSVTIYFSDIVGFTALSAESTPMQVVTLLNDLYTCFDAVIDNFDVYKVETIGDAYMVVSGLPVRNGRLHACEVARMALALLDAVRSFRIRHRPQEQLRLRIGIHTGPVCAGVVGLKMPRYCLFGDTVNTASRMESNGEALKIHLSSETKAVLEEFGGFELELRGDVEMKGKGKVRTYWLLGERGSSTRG
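Compound pre-incubated 30 min at room temperature on GloSensor-loaded HEK293 cells stably carrying hNpr1 and the pGS-40F cGMP biosensor. Stimulation uses hNppA at 0.1 nM final; luminescence is taken at baseline and 20 min post-agonist.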
3T3 cytotox – NIH 3T3 cell cytotoxicity; NIH 3T3 viability, CellTiter-Glo ATP luminescence, 48-72 h; Potency, µM (top dose mostly 96.7 µM), usual class: inhibitors; 94,000 compounds, 4.3% hits; AID 1345082; note: nearly all actives have a fitted effect of over 55% in size
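Luminescent ATP readout (CellTiter-Glo, 10 min RT) after 48 or 72 hr compound exposure of NIH 3T3 cells seeded at 400 cells/well in 1536-well format; quantitative HTS.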
FLuc inh – Photinus pyralis luciferase inhibition | 76,000 compounds, 2.5% hits | purified P. pyralis luciferase, luminescence, biochemical | Potency, µM (highest dose often 115 µM), actives largely listed as inhibitors; note: nearly all actives have a fitted effect of over 65% in size
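Purified 10nM P. pyralis luciferase with 10uM D-luciferin and 10uM ATP in 50mM Tris acetate pH 7.5, 10mM Mg acetate, 0.01% Tween-20, 0.05% BSA. qHTS titration; luminescence read by CCD imager.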
Numbers stand for hits; - = inactive; ? = inconclusive; . = not tested or not shown; ! = not active in a repeat. Compounds with a hit are over-represented: about 11% of the library has one in this group of screens. Unless noted, calls come from the whole dose curve; as a rule, active = well fitted curve in the direction sought with a large enough effect; inconclusive = small, poorly fitted or top-dose-only effect, or another doubt; inactive = no such curve, though single readings can be large; an effect the other way counts as inactive or inconclusive.

SMILES	HEK293 tox	hNpr1 antagonist	3T3 cytotox	FLuc inh
O=C(c1nnc(COc2ccc(F)c(F)c2)n1-c1ccccc1)N1CCC[C@@H]1C(c1ccccc1)c1ccccc1	?	-	4.47µM	-
COc1ccc(C(=O)NC2CCN(Cc3cccc(-c4ccc(F)c(F)c4)c3)CC2)cc1	?	.	22µM	.
CC1(c2ccccc2)N(Cc2ccccc2C#N)C(=O)OC12CCN(C(=O)Cc1ccccn1)CC2 (stereo not given)	-	-	28µM	-
c1cnn(-c2ccc(-c3nc(C4CCOC4)no3)cc2)c1 (stereo not given)	?	?	-	16µM
COc1ccc(-c2ccc3ncc(Nc4ccc(CN5CCN(C)CC5)cc4)n3n2)cn1	?	-	?	-
Cc1ccc(CN2CCc3nc(C(=O)NCc4ccccc4)oc3CC2)o1	-	-	?	-
COc1cccc(CNC(=O)[C@@H]2C[C@@H](O)CN2C2CCN(C(=O)c3nccc4ccccc34)CC2)c1	-	-	-	-
O=C1N[C@@H]2CCN(C(=O)c3ccccc3)[C@@H]2C(=O)N1c1ccc(Oc2ccccc2)cc1	-	-	-	-
CCOC(=O)c1oc2ccc(S(=O)(=O)NCC3Cn4cccc4C(=O)N3C)cc2c1C (stereo not given)	40µM	?	-	-
COc1cccc(-c2cc(-c3ccccc3OC)nc3c(C)noc23)c1	?	-	?	-
COCCNC(=O)c1nc2nc(-c3ccccc3)c(Cl)cc2n1C	?	-	?	-
CC1CCN(c2ncncc2-c2nc(-c3ccccc3)no2)CC1	79µM	-	?	?
O=C(NC1CC1)[C@@H]1C[C@H](Oc2cccnc2)CN1C(=O)CCc1c[nH]c2ccccc12	-	-	-	-
O=C1NCc2ccccc2CC12CCN(Cc1cccc(C(F)(F)F)c1)C2 (stereo not given)	39.8µM	.	?	.
Cc1cc(-c2cc3c(nc2-c2ccccc2)nc(C(=O)NCCN(C)C)n3C)ccn1	-	-	?	-
CNc1ccc(C)cc1C(=O)NC(C(=O)O)c1c(C)n[nH]c1C (stereo not given)	-	-	-	-
CC(C)c1noc(C2Cc3ccccc3N2C(=O)CCn2cnnn2)n1 (stereo not given)	-	-	-	-
COc1cccc(-c2cc(C(=O)NC3CCC3)c3cnn(C)c3n2)c1	79µM	.	?	.
CNC(=O)CCn1ncc2cc(OCc3ccccc3-c3ccc(F)c(Cl)c3)ccc21	100µM	?	79µM	?
O=C(Nc1ccnn1C1CCN(Cc2nccs2)CC1)c1ccc2c(c1)OCO2	-	-	-	-
Cc1ccc(NC(=O)Nc2cccc(-c3ccc(N4CCOCC4)nn3)c2)cc1F	-	-	-	?
CN1CC(=O)N(c2cccc(F)c2)Cc2c1ncnc2N1CCC(F)CC1	-	.	-	.
COc1ccc(CC(=O)NCCNC(=O)c2ccc(-c3cccc(OC)c3)cc2)cc1	?	.	-	.
CC(C)(O)CCc1cccc(C(=O)NCc2ccccc2Cn2cccn2)c1	-	-	22.4µM	-
C[C@H]1[C@@H]2[C@@H](O)C([C@H](C)C(=O)NCc3ccc(F)cc3)CC[C@@]2(C)CC[C@@H]1NC(=O)c1ccccc1 (stereo not given in full)	40µM	-	?	-
SMILES	HEK293 tox	hNpr1 antagonist	3T3 cytotox	FLuc inh
CC(=O)NC1(C)CCN(Cc2cccc(Nc3cccc(Cl)c3)c2)C1 (stereo not given)	71µM	?	45µM	?
c1ccc(-c2noc(-c3cncnc3N3CCSCC3)n2)cc1	45µM	-	-	?
O=C(Nc1cc(-c2ccncc2)nn1-c1ccccc1)c1cccc(Br)c1	?	.	31.6µM	.
O=C1c2c(nc(COc3cccc(C(F)(F)F)c3)n2Cc2ccccc2)NCCN1CC1CC1	50µM	-	35µM	-
COc1cccc(Nc2cnc3ccc(-c4ccc(F)cc4)nn23)c1	100µM	-	?	-
COc1ccccc1-c1cccc(C(=O)N2CCN(C(=O)c3ccccc3C)CC2)c1	32µM	.	35µM	.
Cc1ccc(OCCC2CCN(C(=O)c3ccoc3)C2)cc1 (stereo not given)	?	-	?	-
CS(=O)(=O)N1CCC(OC2CCN(C(=O)Nc3cccc(Cl)c3)CC2)CC1	?	-	?	-
C[S+](=O)([O-])NC1CCN(c2ccc3nnc(-c4ccccc4)n3n2)CC1	-	.	-	.
COc1ccc(-c2ccc3c(c2)C(=O)N2CC[C@H](NC(=O)CSC)[C@H]2C(=O)N3)cc1	?	-	?	25µM
COc1ccc(-c2noc(-c3cccn3CC(=O)Nc3ccc(C)cc3C)n2)cc1F	-	-	-	-
O=[S+]1([O-])NC2(CCN(Cc3cccc4ccccc34)CC2)CNc2ccccc21	40µM	-	?	-
CCc1nc(-c2ccc(OC3CCN(C(=O)COc4ccc(F)cc4)C3)cc2)no1 (stereo not given)	?	?	?	-
O=C(NC1CCCC1)N1CCC(C(=O)N2CCC(N3CCCC3=O)CC2)CC1	-	.	-	.
O=C(Nc1ccc2c(N3CCOCC3)ncnc2c1)c1cccc(Cl)c1	?	-	7.1µM	-
Cc1ccc(-c2ccc(CN)cc2)c(C)c1	32µM	.	32µM	.
O=C(NCC1CCN(c2cc(-c3ccc(F)cc3)[nH]n2)CC1)c1n[nH]c2c1CCCC2	40µM	?	35µM	?
CCCCCC(=O)Nc1nc2c(s1)C[C@@H]1[C@](C)(CO)[C@H](O)CC[C@@]1(C)[C@@H]2CC(=O)N[C@@H](CO)CC(C)C	?	-	79µM	-
Cc1cc(CN2CC(Oc3ccc(F)cc3F)C2)no1	-	.	-	.
COc1ccccc1CN1CCCn2nc(C)c(-c3cnccc3C)c21	40µM	?	45µM	-
CCN1c2cc(C(=O)Nc3ccc(C(F)(F)F)cc3)ccc2C(=O)N2CCCCC21 (stereo not given)	?	-	?	-
NC1CC(c2nnc(COc3ccc4c(c3)CCNCC4)n2C2CC2)C1 (stereo not given)	18µM!	-	?	-
Cc1ccccc1N1CCN(C(=O)c2nnn3c2COC(c2ccc(Cl)cc2)C3)CC1 (stereo not given)	-	-	-	-
O=C(Nc1ccc(Cl)cc1)N1CCn2c(nnc2-c2ccccc2)C1	-	-	-	-
CCc1ncn2ccn(Cc3ccccc3F)c(=O)c12	-	-	-	-
SMILES	HEK293 tox	hNpr1 antagonist	3T3 cytotox	FLuc inh
CCCCc1cc(C[C@H]2CNCC[C@H]2CC(=O)NC2CCCCC2)no1	?	-	?	-
O=C(NCc1ccc(F)c(F)c1)c1cn2cc(-c3ccc(C(F)(F)F)cc3)sc2n1	56.2µM	.	44.7µM	.
CC1(CCCCc2ccccc2)COc2ccc(C(=O)NCCN3CCOCC3)cc2N1 (stereo not given)	89µM	-	79µM	-
COCCCNC(=O)c1cn2cc(-c3cccc(OC)c3)sc2n1	79.4µM	.	?	.
COc1ccccc1Nc1ccnc(N2CCCC(C(=O)NCCCc3ccccc3)C2)n1 (stereo not given)	50µM	.	?	.
COc1ccc(CNC(=O)C2CCN(C(=O)c3ncn4c3COC(c3ccccc3)C4)CC2)cc1 (stereo not given)	-	-	-	16µM
Cc1ccc(OCc2nc(C3CCN(C(=O)NCc4ccccc4)C3)no2)cc1 (stereo not given)	44.7µM	.	?	.

Screening data from PubChem.
